The list is not random: actives were taken first. Their share in the collection is about 3.4%.
MEKK3 PB1 HTS = modulators of MEKK3-MEK5 PB1 binding, primary screen, biochemical, wildtype MEKK3, multiplex bead flow cytometry, Alexa488-MEK5; AID 1529, 2009; bead-based flow cytometry, Alexa488-MEK5 binding to MEKK3; actives lie on both sides; 0 = blocked by unlabeled MEK5, 100 = vehicle; 1.4% of 290,000 active; binding response (% of control), % at 10 µM; Mitogen-activated protein kinase kinase kinase 3 (Homo sapiens), Q99759;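 active = binding response more than 3 SD above or below the average of its plate-row segment, actives on both sides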;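 note: Alexa488 bead fluorescence after subtracting the streptavidin-only scavenger bead signal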
Target sequence (Q99759 whole entry, looked up): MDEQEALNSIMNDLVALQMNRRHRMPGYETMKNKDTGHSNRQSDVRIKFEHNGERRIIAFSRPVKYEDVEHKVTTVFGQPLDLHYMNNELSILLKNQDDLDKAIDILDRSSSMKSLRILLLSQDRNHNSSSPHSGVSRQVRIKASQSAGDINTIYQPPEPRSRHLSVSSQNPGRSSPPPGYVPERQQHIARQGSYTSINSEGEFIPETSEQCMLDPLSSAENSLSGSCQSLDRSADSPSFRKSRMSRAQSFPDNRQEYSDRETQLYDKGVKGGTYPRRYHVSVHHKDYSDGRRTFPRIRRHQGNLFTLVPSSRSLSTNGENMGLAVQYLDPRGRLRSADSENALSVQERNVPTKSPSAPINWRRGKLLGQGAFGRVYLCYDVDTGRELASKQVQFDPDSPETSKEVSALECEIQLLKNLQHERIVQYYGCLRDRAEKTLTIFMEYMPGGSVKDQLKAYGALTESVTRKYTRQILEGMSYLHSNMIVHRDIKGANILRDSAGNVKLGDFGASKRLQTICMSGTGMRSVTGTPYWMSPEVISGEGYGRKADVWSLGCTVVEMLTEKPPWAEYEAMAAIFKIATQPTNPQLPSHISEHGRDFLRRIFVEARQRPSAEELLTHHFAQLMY
NTR1 ag = agonists of human NTR1, primary screen, imaging, U2OS cells, beta-arrestin-GFP, high content; NTR1-U2OS beta-arrestin-GFP spot imaging, agonist mode; Neurotensin receptor type 1 (Homo sapiens), P30989; 0.17% of 330,000 active; activation, % at 20 µM; AID 493036, 2011;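 active = activation at or above 40% of the spot to cytoplasm intensity ratio, with at least 20 cells analyzed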;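 note: 0% = DMSO without peptide and 100% = 100 nM NTR1 peptide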
TMEM16A act = TMEM16A chloride channel activators or potentiators, primary screen, cell-based, HTS; Anoctamin-1 (Mus musculus), Q8BHY3; HEK293 TMEM16A/YFP-H148Q/I152L, iodide quench fluorescence; hits give low values; B-score at 10 µM; 0.3% of 340,000 active;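 active = fluorescence-ratio B-score plate-corrected deviation score at least 3 library SD below zero, with starting fluorescence score within 5 deviations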;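 note: channel opened by trigger with iodide after compound preincubation; score built on the fluorescence ratio of max minus min over baseline; more negative score means more quench and so TMEM16A activation or potentiation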
MEKK2 mut-MEK5 = MEK5 binding signal on mutant MEKK2 PB1, primary screen, biochemical, multiplex bead flow cytometry, Alexa488-MEK5; 0.35% of 290,000 active; Alexa488-MEK5 binding to MEKK2 mutant; AID 1530, 2009; percent response, % at 10 µM; in the data active = percent response above about 24%, passing the limit was not always enough
MEKK2 WT-MEK5 = modulators of MEK5 binding to wildtype MEKK2, primary screen, biochemical, multiplex bead flow cytometry, Alexa488-MEK5; 1.1% of 290,000 active; Mitogen-activated protein kinase kinase kinase 2 (Homo sapiens), Q9Y2U5; binding response (% of control), % at 10 µM; Alexa488-MEK5 binding to MEKK2 WT; actives lie on both sides; in the data active = binding response below about 67% or above about 130%
TMEM16A inh = TMEM16A chloride channel inhibitors, primary screen, cell-based, HTS; HEK293 TMEM16A/YFP iodide influx fluorescence, ionomycin; normalized B-score (activity score, 25-100; higher = stronger inhibition) at 10 µM; 1.2% of 310,000 active; AID 588511, 2011;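 active = ratio plate-corrected score three or more library SD toward inhibition, starting fluorescence score within five deviations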;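 note: score derived from kinetic fluorescence span divided by baseline fluorescence per well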
TMEM16A reconf = TMEM16A chloride channel inhibitors, confirmation, cell-based, re-confirmation; shares compounds with TMEM16A inh; HEK293 TMEM16A/YFP-H148Q, iodide quench fluorescence; ionomycin added to raise cell calcium; inhibition, % at 10 µM; 39% of 2,300 active; AID 652189, 2013;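 active = mean duplicate percent inhibition, scaled so buffer wells are 0 and the reference blocker 100, over three buffer SD above buffer mean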
HEK293 Ca mobil = calcium mobilization in TMEM16A/YFP HEK293 cells, confirmation, counter-screen for TMEM16A inhibitor project. 2% of 2,300 active. Fluo4 calcium mobilization. AID 652231, 2013. calcium response (% of ionomycin), % at 10 µM. shares compounds with TMEM16A inh;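 active = duplicate-averaged calcium signal over 20% of the ionomycin maximum, relative to buffer baseline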;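 note: each well's signal is peak minus trough fluorescence divided by its pre-addition baseline; 0% = buffer wells and 100% = ionomycin wells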
Parental YFP cnt = iodide YFP quench changes in parental YFP-HEK293, counter-screen for TMEM16A inhibitor project, cell-based; shares compounds with TMEM16A inh; ionomycin; YFP ratio F(max-min)/F0 at 10 µM; 2,300 tested, under 10 active;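 active = yellow fluorescent protein signal ratio exceeding the buffer control mean by over 5 SD of those controls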;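 note: ratio is mean of duplicate wells from kinetic YFP trace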
ClC-1 rat inh = ClC-1 chloride channel inhibition, selectivity assay for TMEM16A inhibitor project, cell-based, voltage-dependent ClC-1; ratio percent, % at 10 µM; shares compounds with TMEM16A inh; 2,300 tested, under 10 active; CHO ClC-1-YFP, iodide influx fluorescence quench; iodide control reads 0, buffer control 100; AID 652236, 2013;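 active = duplicate-mean ratio percent above the mean of iodide-only control wells, which defines zero, plus 5 of their SD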;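 note: higher percent means stronger block of ClC-1 iodide influx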
* hit, by the source's call.

What do the screens show for `N#Cc1ccc(OCC(=O)n2cc(C(=O)c3cc(Cl)cc(Cl)c3O)cn2)cc1`?
MEKK3 PB1 HTS: 97; NTR1 ag: 0; MEKK2 mut-MEK5: 1; MEKK2 WT-MEK5: 102; TMEM16A inh: inactive

Results for CCOc1ccc(NC(=O)CSc2nnnn2C2CC2)cc1S(=O)(=O)N1CCCC1 ?
NTR1 ag: 3; TMEM16A act: inactive

What do the screens show for `O=C(COc1cccc2cccnc12)N1CCc2ccccc21`?
MEKK3 PB1 HTS: 101; NTR1 ag: 1; TMEM16A act: inactive; MEKK2 mut-MEK5: -9; MEKK2 WT-MEK5: 91; TMEM16A inh: inactive

Results for CC(Oc1ccc(Cl)cc1)c1ccnn1S(=O)(=O)c1ccccc1 (stereo unspecified) ?
MEKK3 PB1 HTS: 94; NTR1 ag: 0; TMEM16A act: inactive; MEKK2 mut-MEK5: 1; MEKK2 WT-MEK5: 103; TMEM16A inh: 100*; TMEM16A reconf: 32%*; HEK293 Ca mobil: inactive; Parental YFP cnt: -1.1; ClC-1 rat inh: -12

How did CC(C)(C)c1csc(NC(=O)c2ccccc2O)n1 do in these assays?
MEKK3 PB1 HTS: 98; NTR1 ag: 9; TMEM16A act: inactive; MEKK2 mut-MEK5: -5; MEKK2 WT-MEK5: 96; TMEM16A inh: 25*; TMEM16A reconf: 23%*; HEK293 Ca mobil: inactive; Parental YFP cnt: -0.95; ClC-1 rat inh: -2

How did CCOc1ccc(N(CC)S(=O)(=O)c2ccc3c(c2)n(C)c(=O)c(=O)n3C)cc1 do in these assays?
MEKK3 PB1 HTS: 103; NTR1 ag: 0; TMEM16A act: inactive; MEKK2 mut-MEK5: 3; MEKK2 WT-MEK5: 105; TMEM16A inh: 100*; TMEM16A reconf: inactive; HEK293 Ca mobil: inactive; Parental YFP cnt: -1.2; ClC-1 rat inh: -6

How did N=c1c2c(ncn1CCCO)Oc1c(ccc3ccccc13)C2c1ccccc1 (stereo unspecified) do in these assays?
MEKK3 PB1 HTS: 102; NTR1 ag: 1; TMEM16A act: inactive; MEKK2 mut-MEK5: 18; MEKK2 WT-MEK5: 135; TMEM16A inh: inactive

How did Cc1ccc(OCC(=O)NC(=S)Nc2ccc(Br)c(C)n2)cc1 do in these assays?
MEKK3 PB1 HTS: 102; NTR1 ag: 2; TMEM16A act: inactive; MEKK2 mut-MEK5: 6; MEKK2 WT-MEK5: 102; TMEM16A inh: inactive

What do the screens show for `CCCc1cc(=O)oc2cc(C)c(CN3CCCC3)c(O)c12`?
NTR1 ag: 0; TMEM16A act: inactive; TMEM16A inh: inactive; TMEM16A reconf: inactive; HEK293 Ca mobil: inactive; Parental YFP cnt: -1.2; ClC-1 rat inh: -12

How did O=C(NNC(=O)c1cc([N+](=O)[O-])ccc1Cl)c1cccnc1 do in these assays?
MEKK3 PB1 HTS: 100; NTR1 ag: 0; TMEM16A act: inactive; MEKK2 mut-MEK5: 3; MEKK2 WT-MEK5: 100; TMEM16A inh: inactive

What do the screens show for `O=C1N=C(N2CCN(c3ccccc3)CC2)S/C1=C\c1cn[nH]c1-c1ccccc1`?
MEKK3 PB1 HTS: 105; NTR1 ag: 11; TMEM16A act: inactive; MEKK2 mut-MEK5: 0; MEKK2 WT-MEK5: 100; TMEM16A inh: inactive

How did Nc1cc(S(=O)(=O)Nc2ccc(Cl)cc2)ccc1N1CCOCC1 do in these assays?
MEKK3 PB1 HTS: 92; NTR1 ag: 0; TMEM16A act: inactive; MEKK2 mut-MEK5: -12; MEKK2 WT-MEK5: 92; TMEM16A inh: 25*; TMEM16A reconf: inactive; HEK293 Ca mobil: inactive; Parental YFP cnt: -1.1; ClC-1 rat inh: -22

How did COc1cc(C2CC(=O)Oc3c(C(CCN4CCOCC4)c4ccc(N(C)C)cc4)c(OC)cc(OC)c32)cc(OC)c1OC (stereo unspecified) do in these assays?
MEKK3 PB1 HTS: 104; NTR1 ag: 0; TMEM16A act: inactive; MEKK2 mut-MEK5: 4; MEKK2 WT-MEK5: 106; TMEM16A inh: inactive

What do the screens show for `Cc1cnc(CNC(=O)c2ccc3oc(Cc4ccc(Cl)cc4)nc3c2)cn1`?
MEKK3 PB1 HTS: 89; NTR1 ag: 0; TMEM16A act: inactive; MEKK2 mut-MEK5: -13; MEKK2 WT-MEK5: 81; TMEM16A inh: inactive

How did CCOc1ccccc1N(CC(=O)NC1CCCCC1)C(=O)CCC(=O)Nc1cc(C)ccn1 do in these assays?
MEKK3 PB1 HTS: 101; NTR1 ag: -1; TMEM16A act: inactive; MEKK2 mut-MEK5: 6; MEKK2 WT-MEK5: 102; TMEM16A inh: inactive

Results for O=C1C2C(C(=O)N1/N=C/c1cc(Br)cc([N+](=O)[O-])c1O)C1C=CC2C12CC2 (stereo unspecified) ?
MEKK3 PB1 HTS: 99; NTR1 ag: -2; TMEM16A act: inactive; MEKK2 mut-MEK5: 10; MEKK2 WT-MEK5: 105; TMEM16A inh: inactive; TMEM16A reconf: 19%*; HEK293 Ca mobil: inactive; Parental YFP cnt: -0.64; ClC-1 rat inh: 9

How did CCOC(=O)C1CCN(C(=O)c2ccc3c(c2)OCCO3)CC1 do in these assays?
NTR1 ag: -2; TMEM16A act: inactive

How did Cc1cc(C(=O)NCC(=O)OCC(=O)Nc2ccc(OC(F)F)cc2)ccc1[N+](=O)[O-] do in these assays?
MEKK3 PB1 HTS: 103; NTR1 ag: 4; TMEM16A act: inactive; MEKK2 mut-MEK5: -1; MEKK2 WT-MEK5: 102; TMEM16A inh: 25*; TMEM16A reconf: inactive; HEK293 Ca mobil: inactive; Parental YFP cnt: -1.2; ClC-1 rat inh: -2

How did CC1(C(=O)OCC(=O)Nc2ccc3ccccc3c2)CC1(Cl)Cl (stereo unspecified) do in these assays?
MEKK3 PB1 HTS: 100; NTR1 ag: 7; TMEM16A act: inactive; MEKK2 mut-MEK5: -1; MEKK2 WT-MEK5: 104; TMEM16A inh: 25*; TMEM16A reconf: inactive; HEK293 Ca mobil: inactive; Parental YFP cnt: -0.81; ClC-1 rat inh: -17

High-throughput results from PubChem.
